The whole screen tested about 5,500 compounds, of which about 2,000 (36%) were called active. Roughly 18% stayed inconclusive and do not appear here. Rule as the data show it: active = normalized growth mostly below about 0.91 (no sharp cut-off); inconclusive = no clear call, values can overlap the other calls; inactive = mostly above about 0.92. Some of the results follow.
Assay: chemical genetic growth profiling, strain panel (AID 1159580);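 also: tested at 20 µM; growth read once vehicle control cultures reached saturation at 30 °C; 1 = growth at the plate median or of vehicle wells; lower values mean less growth of the strain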
Conditions: growth OD

Measured: normalized growth

NC(Cn1ccc(=O)c(O)c1)C(=O)O (configuration not stated)
inactive: S. cerevisiae deletion strains, locus YJR075W, strain HOC1, hits give low values 1.01 | S. cerevisiae deletion strains, locus YKL009W, strain mrt4, hits give low values 1.01 | S. cerevisiae deletion strains, locus YKL068W, hits give low values 0.993 | S. cerevisiae deletion strains, locus YKL085W, strain MDH1 (second series), hits give low values 0.993 | S. cerevisiae deletion strains, locus YKL085W, strain MDH1, hits give low values 0.993 | S. cerevisiae deletion strains, locus YKL160W, strain elf1, hits give low values 1.04 | S. cerevisiae deletion strains, locus YKL190W, strain CNB1, hits give low values 1.01 | S. cerevisiae deletion strains, locus YKR001C, strain vps1, hits give low values 0.991 | S. cerevisiae deletion strains, locus YKR026C, strain gcn3, hits give low values 1.03 | S. cerevisiae deletion strains, locus YKR091W, strain srl3, hits give low values 1.01 | S. cerevisiae deletion strains, locus YLL001W, strain dnm1, hits give low values 0.981 | S. cerevisiae deletion strains, locus YLL026W, hits give low values 1.01 | S. cerevisiae deletion strains, locus YLL041C, strain sdh2, hits give low values 1.01 | S. cerevisiae deletion strains, locus YLR027C, strain aat2, hits give low values 1.01 | S. cerevisiae deletion strains, locus YLR039C, strain RIC1, hits give low values 1.04 | S. cerevisiae deletion strains, locus YLR058C, strain SHM2, hits give low values 1.01 | S. cerevisiae deletion strains, locus YLR102C, strain apc9, hits give low values 0.988 | S. cerevisiae deletion strains, locus YLR113W, strain HOG1, hits give low values 1.03 | S. cerevisiae deletion strains, locus YLR221C, strain rsa3, hits give low values 1 | S. cerevisiae deletion strains, locus YLR258W, strain gsy2, hits give low values 1.03 | S. cerevisiae deletion strains, locus YLR262C, strain YPT6 (second series), hits give low values 0.977 | S. cerevisiae deletion strains, locus YLR262C, strain YPT6, hits give low values 1.03 | S. cerevisiae deletion strains, locus YLR268W, strain sec22, hits give low values 0.962 | S. cerevisiae deletion strains, locus YLR320W, strain mms22, hits give low values 0.981 | S. cerevisiae deletion strains, locus YLR330W, strain CHS5, hits give low values 1.01 | S. cerevisiae deletion strains, locus YLR342W, strain FKS1 (second series), hits give low values 1.06 | S. cerevisiae deletion strains, locus YLR342W, strain FKS1, hits give low values 1.03 | S. cerevisiae deletion strains, locus YLR357W, strain rsc2, hits give low values 0.986 | S. cerevisiae deletion strains, locus YLR370C, strain arc18, hits give low values 1.03 | S. cerevisiae deletion strains, locus YLR371W, strain rom2, hits give low values 0.995 | S. cerevisiae deletion strains, locus YLR384C, strain iki3, hits give low values 1.03 | S. cerevisiae deletion strains, locus YLR418C, strain cdc73, hits give low values 0.994 | S. cerevisiae deletion strains, locus YML016C, strain PPZ1, hits give low values 1.02 | S. cerevisiae deletion strains, locus YML032C, strain rad52, hits give low values 0.965 | S. cerevisiae deletion strains, locus YML120C, strain ndi1, hits give low values 1.01 | S. cerevisiae deletion strains, locus YML124C, strain tub3, hits give low values 0.995 | S. cerevisiae deletion strains, locus YMR058W, strain fet3, hits give low values 1.01 | S. cerevisiae deletion strains, locus YMR078C, strain ctf18, hits give low values 0.982 | S. cerevisiae deletion strains, locus YMR125W, strain sto1, hits give low values 1.04 | S. cerevisiae deletion strains, locus YMR129W, hits give low values 1.01 | S. cerevisiae deletion strains, locus YMR205C, strain PFK2, hits give low values 1.01 | S. cerevisiae deletion strains, locus YMR223W, strain ubp8, hits give low values 1.01 | S. cerevisiae deletion strains, locus YMR231W, strain pep5, hits give low values 1.02 | S. cerevisiae deletion strains, locus YMR263W, strain SAP30, hits give low values 1.01 | S. cerevisiae deletion strains, locus YMR307W, strain GAS1, hits give low values 1.02 | S. cerevisiae deletion strains, locus YNL067W, strain RPL9B, hits give low values 1.01 | S. cerevisiae deletion strains, locus YNL071W, strain lat1, hits give low values 1.02 | S. cerevisiae deletion strains, locus YNL128W, strain TEP1, hits give low values 1.01 | S. cerevisiae deletion strains, locus YNL153C, strain GIM3, hits give low values 1.01 | S. cerevisiae deletion strains, locus YNL183C, strain NPR1, hits give low values 0.974 | S. cerevisiae deletion strains, locus YNL209W, strain ssb2, hits give low values 1.03 | S. cerevisiae deletion strains, locus YNL233W, strain BNI4, hits give low values 1.02 | S. cerevisiae deletion strains, locus YNL248C, strain rpa49, hits give low values 1.04 | S. cerevisiae deletion strains, locus YNL250W, strain rad50, hits give low values 0.978 | S. cerevisiae deletion strains, locus YNL271C, strain bni1, hits give low values 0.984 | S. cerevisiae deletion strains, locus YNL298W, strain CLA4, hits give low values 0.987 | S. cerevisiae deletion strains, locus YNL307C, strain MCK1, hits give low values 0.997 | S. cerevisiae deletion strains, locus YNL322C, strain KRE1 (second series), hits give low values 1.02 | S. cerevisiae deletion strains, locus YNL322C, strain KRE1, hits give low values 1.01 | S. cerevisiae deletion strains, locus YNR049C, strain mso1, hits give low values 1.02 | S. cerevisiae deletion strains, locus YNR052C, strain pop2, hits give low values 0.992 | S. cerevisiae deletion strains, locus YOL006C, strain TOP1, hits give low values 1.01 | S. cerevisiae deletion strains, locus YOL012C, strain htz1 0.622 | S. cerevisiae deletion strains, locus YOL147C, strain pex11, hits give low values 0.985 | S. cerevisiae deletion strains, locus YOR001W, strain rrp6, hits give low values 0.969 | S. cerevisiae deletion strains, locus YOR061W, strain CKA2, hits give low values 1.03 | S. cerevisiae deletion strains, locus YOR069W, strain VPS5, hits give low values 1.01 | S. cerevisiae deletion strains, locus YOR070C, strain gyp1, hits give low values 1.03 | S. cerevisiae deletion strains, locus YOR080W, strain dia2, hits give low values 1.01 | S. cerevisiae deletion strains, locus YOR083W, strain WHI5, hits give low values 0.982 | S. cerevisiae deletion strains, locus YOR106W, strain vam3, hits give low values 1.02 | S. cerevisiae deletion strains, locus YOR136W, strain idh2, hits give low values 0.996 | S. cerevisiae deletion strains, locus YOR144C, strain elg1, hits give low values 0.985 | S. cerevisiae deletion strains, locus YOR184W, strain ser1, hits give low values 0.99 | S. cerevisiae deletion strains, locus YOR231W, strain MKK1, hits give low values 1.02 | S. cerevisiae deletion strains, locus YOR265W, strain rbl2, hits give low values 1.02 | S. cerevisiae deletion strains, locus YOR270C, strain vph1, hits give low values 1.07 | S. cerevisiae deletion strains, locus YOR290C, strain snf2, hits give low values 1.04 | S. cerevisiae deletion strains, locus YOR316C, strain cot1, hits give low values 0.988 | S. cerevisiae deletion strains, locus YPL051W, strain arl3, hits give low values 1.03 | S. cerevisiae deletion strains, locus YPL055C, strain LGE1, hits give low values 1.05 | S. cerevisiae deletion strains, locus YPL078C, strain atp4, hits give low values 1.05 | S. cerevisiae deletion strains, locus YPL106C, strain sse1, hits give low values 1.02 | S. cerevisiae deletion strains, locus YPL240C, strain hsp82, hits give low values 1.01 | S. cerevisiae deletion strains, locus YPL241C, strain CIN2, hits give low values 1.01 | S. cerevisiae deletion strains, locus YPL256C, strain CLN2, hits give low values 1.03 | S. cerevisiae deletion strains, locus YPR119W, strain clb2, hits give low values 0.988 | S. cerevisiae deletion strains, locus YPR141C, strain kar3, hits give low values 0.993 | S. cerevisiae deletion strains, locus YPR163C, strain tif3, hits give low values 0.987 | S. cerevisiae deletion strains, locus YPR167C, strain met16, hits give low values 0.99 | S. cerevisiae deletion strains, strain wtn01, hits give low values 0.991 | S. cerevisiae strains, strain wild type, hits give low values 1.03

— PubChem BioAssay AID1159580 (chemical genetic matrix, 2015)
